A short description of assay [1]: CCTE_Mundy_HCI_Cortical_Synap_Neur_Matur_NeuriteLength: CCTE's Synaptogenesis and Neurite Maturation Assay in rat cortical cells for Neurite Length, Mundy Lab (AID 2284214). In a few lines:
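Neurite length quantified by automated high-content imaging of MAP2, synaptophysin and Hoechst staining. Rat cortical cells received chemical from DIV 7 to DIV 12 […], glial growth arrested by AraC at DIV 5; DMSO baseline.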

Assay [2] can be described thus: CCTE_Mundy_HCI_Cortical_Synap_Neur_Matur_SynapseCount: CCTE's Synaptogenesis and Neurite Maturation Assay in rat cortical cells for Synapse Count, Mundy Lab (AID 2284218). In short, it runs like this: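 High-content imaging of synaptophysin puncta per MAP2-positive neuron (Hoechst nuclei) in rat cortical cells exposed DIV 7–12 after glial arrest with AraC at DIV 5; decrease relative to DMSO scored.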

Assay [3] is described as follows: CCTE_Mundy_HCI_Cortical_Synap_Neur_Matur_NeuriteCount: CCTE's Synaptogenesis and Neurite Maturation Assay in rat cortical cells for Neurite Count, Mundy Lab (AID 2284222).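 Also: exposure from day 7 to day 12 in vitro with readout at day 12.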 In short, it runs like this:
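In this multiplexed morphology readout, rat primary cortical neurons are fixed at DIV 12 following dosing at DIV 7 and stained for MAP2, synaptophysin and nuclei. High-content image analysis yields neurite count.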

A short description of assay [4]: CCTE_Mundy_HCI_Cortical_Synap_Neur_Matur_CellBodySpotCount: CCTE's Synaptogenesis and Neurite Maturation Assay in rat cortical cells for Cell Body Spot Count, Mundy Lab (AID 2284223). In a few lines: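 High-content imaging counts synaptophysin puncta on neuronal cell bodies per neuron after MAP2/synaptophysin immunostaining. Rat primary cortical cells, glia arrested with AraC at DIV 5, were exposed DIV 7–12; signal decrease measured against DMSO.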

Assay [5] in a line: CCTE_Mundy_HCI_hNP1_Pro_ResponderAvgInten: CCTE's Proliferation Assay in human neuroprogenitor cells, Mundy Lab (AID 2284224; active = hit-call score of the fitted dose curve at least 0.9, where 1 is the maximum). In a few lines:
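Proliferation was scored as BrdU labelling intensity in human neural progenitors derived from WA09 embryonic cells, measured 26.25 hours after chemical dosing. Activity was fitted relative to DMSO.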

A short description of assay [6]: UKN2_HCS_IMR90_cell_viability: Viability Assessment in the University of Konstanz (UKN) Leist Lab Neural Crest Cell Migration Assay in human induced IMR90 Pluripotent Stem Cells (UKN2) (AID 2284233).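 Also: cells exposed to compound for 24 h after a 24 h migration phase.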 In short, it runs like this: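 After calcein-AM/Hoechst staining, viability is quantified by high-content fluorescence imaging, relative to DMSO, in iPSC (IMR90)-derived neural crest cells. Exposure lasts 24 h, starting after a 24 h migration period on PLO/laminin/fibronectin coating.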

Assay [7] in a line: CCTE_Mundy_HCI_Cortical_NOG_NeuronCount: CCTE's Neurite Outgrowth Assay in rat cortical cells for Neuron Count, Mundy Lab (AID 2284236; active = hit-call score of the fitted dose curve at least 0.9, where 1 is the maximum;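 also: neurons counted by imaging betaIII-tubulin and Hoechst stained cortical cells; cells exposed to compound for about 48 hours before fixation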). In short, it runs like this: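 Read-out: neuron number by high-content imaging of betaIII-tubulin (Alexa Fluor-488) and Hoechst-labelled rat primary cortical cells.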
Assay [8] is described as follows: CCTE_Mundy_HCI_Cortical_NOG_BPCount: CCTE's Neurite Outgrowth Assay in rat cortical cells for Branch Point Count, Mundy Lab (AID 2284237).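 Also: branch points counted about two days after chemical exposure.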 In a few lines: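 Measured 50.33 h after dosing, this morphology endpoint uses rat primary cortical cultures labelled for betaIII-tubulin. Branch points are quantified by high-content imaging, with DMSO as negative control and baseline.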

A short description of assay [9]: CCTE_Mundy_HCI_hNP1_Casp3_7: CCTE's Caspase-Glo 3/7 Assay in human neuroprogenitor cells for Apoptosis, Mundy Lab (AID 2284240). In a few lines: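 Apoptosis is scored by activated caspase-3/7 luminescence in WA09-derived neural progenitor cells, measured 26.5 h after chemical dosing. Values represent gain of signal relative to DMSO vehicle.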
Assay [10] in a line: CCTE_Mundy_HCI_Cortical_Synap_Neur_Matur_NeuronCount: CCTE's Synaptogenesis and Neurite Maturation Assay in rat cortical cells for Neuron Count, Mundy Lab (AID 2284242; active = hit-call score of the fitted dose curve at least 0.9, where 1 is the maximum). In short, it runs like this: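 Neuron counts come from automated high-content imaging of Hoechst nuclei and MAP2/synaptophysin immunostaining at DIV 12, with loss of signal judged against DMSO. Cultures of rat cortical cells had glial growth arrested by AraC at DIV 5; chemical exposure began DIV 7.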

The nature of assay [11]: IUF_NPC2c_oligodendrocyte_migration_120hr: Leibniz Research Institute for Environmental Medicine (IUF) 120-hour Neural Progenitor Cell Migration Assay for Oligodendrocyte Migration (NPC2c) (AID 2284297).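 Also: O4-positive oligodendrocyte migration distance divided by radial glia migration distance.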 In a few lines:
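Exposure runs 5 days from differentiation onset at 37C, seven concentrations plus solvent control, DMSO at most 0.1%, applied to primary hNPC spheres on laminin. After fixation, O4 immunostaining gives oligodendrocyte distance from the sphere core, relative to radial glia migration.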

A short description of assay [12]: IUF_NPC2a_radial_glia_migration_120hr: Leibniz Research Institute for Environmental Medicine (IUF) 120-hour Neural Progenitor Cell Migration Assay for Radial Glia Migration (NPC2a) (AID 2284298). In a few lines:
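Migration distance in um, sphere core edge to migration-area edge, derived by nuclei-density algorithm from Hoechst images after 120 h compound exposure. Primary hNPC spheres differentiated on poly-D-lysine/laminin in N2 medium, 37C; medium half-replaced day 3.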

Assay [13] in a line: IUF_NPC2b_neuronal_migration_120hr: Leibniz Research Institute for Environmental Medicine (IUF) 120-hour Neural Progenitor Cell Migration Assay for Neuron Migration (NPC2b) (AID 2284300). In a few lines:
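TUBB3-positive neurons are imaged after 120 h of differentiation, and their mean distance from the sphere edge is normalised to radial glia migration. Single 0.3 mm fetal hNPC spheres on poly-D-lysine/laminin received 7 compound concentrations, ≤0.1% DMSO, refreshed at day 3.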

A short description of assay [14]: IUF_NPC3_neuronal_differentiation_120hr: Leibniz Research Institute for Environmental Medicine (IUF) 120-hour Neuronal Differentiation Assay (NPC3) (AID 2284301). In short, it runs like this:
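Value is percent TUBB3-positive neurons among Hoechst-stained nuclei in the migration area, scored by trained CNN after 120 h differentiation. Primary hNPC spheres on poly-D-lysine/laminin, N2 medium, continuous dosing from day 0, half-refeed day 3; DMSO reference.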

A short description of assay [15]: IUF_NPC4_neurite_length_120hr: Leibniz Research Institute for Environmental Medicine (IUF) 120-hour Neuronal Morphology Assay for Neurite Length (NPC4) (AID 2284302). In short, it runs like this:
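Neurite length, the mean in um across TUBB3-stained neurons, is derived by skeletonization of high-content images after 120 h differentiation. Compound exposure, 7 concentrations plus solvent control, ran from plating of hNPC spheres on poly-D-lysine/laminin, with medium half-replaced on day 3.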

A short description of assay [16]: IUF_NPC5_oligodendrocyte_differentiation_120hr: Leibniz Research Institute for Environmental Medicine (IUF) 120-hour Oligodendrocyte Differentiation Assay (NPC5) (AID 2284304; active = hit-call score of the fitted dose curve at least 0.9, where 1 is the maximum;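 also: primary human fetal neural progenitor spheres plated to migrate and differentiate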). In a few lines:
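Oligodendrocyte differentiation scored as O4-positive cells, found by CNN image analysis, as percent of Hoechst-stained nuclei in the migration area. Scoring followed 5 days of exposure of plated hNPC neurospheres differentiating in DMEM/F12 N2 medium at 37C, with compound refreshed at day 3.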

Assay [17] is described as follows: IUF_NPC2-5_cytotoxicity_72hr: Cytotoxicity Assessment at 72 hours in the Leibniz Research Institute for Environmental Medicine (IUF) Neural Progenitor Cell Migration and Differentiation Assay for Cytotoxicity (NPC2-5) (AID 2284306; active = hit-call score of the fitted dose curve at least 0.9, where 1 is the maximum;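 also: LDH release into supernatant measured by resorufin fluorescence marking membrane damage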). In a few lines: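 Membrane-integrity cytotoxicity at 72 h, read as LDH-driven resorufin fluorescence in supernatant. hNPC spheres from fetal cortex differentiate on coated plates in N2 medium, 37C, 5% CO2; seven serial compound concentrations plus solvent control (DMSO ≤0.1%).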

Assay [18] can be described thus: IUF_NPC2-5_cytotoxicity_120hr: Cytotoxicity Assessment at 120 hours in the Leibniz Research Institute for Environmental Medicine (IUF) Neural Progenitor Cell Migration and Differentiation Assay (NPC2-5) (AID 2284307; active = hit-call score of the fitted dose curve at least 0.9, where 1 is the maximum). In short, it runs like this:
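Membrane-integrity loss measured as LDH activity in medium supernatant via resazurin-to-resorufin fluorescence after 120 h exposure. hNPC spheres from GW 16-19 fetal cortex differentiated on poly-D-lysine/laminin, 37C, medium half-refreshed day 3; seven concentrations, DMSO max 0.1%.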

A short description of assay [19]: IUF_NPC2-5_cell_number_120hr: Cell Number Assessment at 120 hours in the Leibniz Research Institute for Environmental Medicine (IUF) Neural Progenitor Cell Migration and Differentiation Assay (NPC2-5) (AID 2284308).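 Also: count of Hoechst-stained nuclei in migration zone around plated human neural progenitor spheres.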 In short, it runs like this: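 Counting of all Hoechst-stained nuclei in the migration area at 120 h, versus DMSO control. Primary hNPC spheres differentiated on poly-D-lysine/laminin in N2 medium at 37C, dosed from day 0 (7 concentrations, DMSO ≤0.1%), half-refed day 3.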

Assay [20] in a line: IUF_NPC2-5_viability_120hr: Viability Assessment at 120 hours in the Leibniz Research Institute for Environmental Medicine (IUF) Neural Progenitor Cell Migration and Differentiation Assay (NPC2-5) (AID 2284312). In a few lines:
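Alamar blue resorufin fluorescence read after 5 days of differentiation, with compound present from day 0 and replenished at day 3. Primary hNPC spheres on laminin-coated plates, 37C; seven concentrations plus solvent control, fitted against DMSO.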

Assay [21] can be described thus: CCTE_Mundy_HCI_iCellGluta_NOG_NeuriteLength: CCTE's Neurite Outgrowth Assay in iCellGluta cells for Neurite Length, Mundy Lab (AID 2284318; active = hit-call score of the fitted dose curve at least 0.9, where 1 is the maximum). In short, it runs like this: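 Automated high-content imaging of betaIII-tubulin (Alexa Fluor-488) and Hoechst-stained cells gave neurite length, normalized to the DMSO baseline.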
A short description of assay [22]: IUF_NPC1_cytotoxicity_72hr: Cytotoxicity Assessment at 72 hours in the Leibniz Research Institute for Environmental Medicine (IUF) Neural Progenitor Cell Proliferation Assay (NPC1) (AID 2284332; active = hit-call score of the fitted dose curve at least 0.9, where 1 is the maximum;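 also: rising LDH signal means more cytotoxicity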). In a few lines:
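Cytotoxicity by LDH membrane-integrity assay on medium supernatants, fluorescence via resazurin reduction, after 3-day single exposure of primary hNPC spheres at 37C, pH 7.2-7.6 with growth factors. Fitted upward against baseline.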

Assay [23] is described as follows: CCTE_Mundy_HCI_iCellGluta_NOG_NeuriteCount: CCTE's Neurite Outgrowth Assay in iCellGluta cells for Neurite Count, Mundy Lab (AID 2284342; active = hit-call score of the fitted dose curve at least 0.9, where 1 is the maximum;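 also: chemical exposure about 48 hours starting 2 hours after plating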).

Results filed as inconclusive are left out. Calls of active or inactive are those of the source. The calls were made as follows, unless noted: active = hit-call score of the fitted dose curve at least 0.9, where 1 is the maximum; inactive = score below 0.9.

The AC50 is the midpoint of the concentration-response curve, whichever way the signal moves.

Regarding `CC1(C)C(C=C(Cl)c2ccc(Cl)cc2)C1C(=O)OC(C#N)c1ccc(F)c(Oc2ccccc2)c1` (stereo not drawn), the half-maximal activity concentration (AC50) in assay [1] was 61.6 µM (active); in assay [2], 75.2 µM (active); in assay [8], 23.5 µM (active); in [21] it was 67.3 µM (active); in assay [23], 74.1 µM (active). The compound was called inactive in [3], in [4], in assay [5], in assay [6], in assay [7] and in assay [9]. For the same compound, the call in [10], in [11], in assay [12], in assay [13], in assay [14] and in [15] was inactive. In addition, the compound was called inactive in assay [16], in [17], in [18], in assay [19], in [20] and in assay [22].

The values above are taken from PubChem BioAssay (EPA / NIEHS).
